Assay results taken from PubChem BioAssay (NCATS).
Values joined by “and” are separate entries in the source; they are usually repeats but may differ in a detail not shown here. Identical values can stand only once. Records with an inconclusive call do not appear. A call without a number means that no potency is given here. The source holds several records for some structures; these can differ, active in one and inactive in another. Active and inactive are the calls of the source. Calls come from the whole dose curve; as a rule, active = well fitted curve in the direction sought with a large enough effect; inconclusive = small, poorly fitted or top-dose-only effect, or another doubt; inactive = no such curve, though single readings can be large; an effect the other way counts as inactive or inconclusive.

How the values were obtained:
[1] = Primary qHTS for inhibitors of nuclear receptor binding SET domain protein 2 (NSD2) in an isogenic RCH-ACV NSD2 p.E1099K mutant (9B) (AID 1645876); note: nearly all actives have a fitted effect of over 70% in size; note: potency is the fitted concentration of half-maximal effect
[2] = Primary qHTS for inhibitors of nuclear receptor binding SET domain protein 2 (NSD2) in an RCH-ACV wild type WT cells (2C) (AID 1645877); note: nearly all actives have a fitted effect of over 70% in size; note: potency is the fitted concentration of half-maximal effect
[3] = target: Glutathione peroxidase 1 (Homo sapiens) (UniProt P07203); assay: Primary qHTS Assay for Inhibitors of Recombinant Selenoprotein Glutathione Peroxidase 1 (GPX1) (AID 1845191); note: nearly all actives have a fitted effect of over 65% in size; note: potency is the fitted concentration of half-maximal effect
Summary of the method: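 Recombinant GPX1 (10 nM final) was preincubated with compound for 30 min at room temperature, then reacted with 1 mM GSH, 0.5 mM CHP, 0.5 mM NADPH and 100 nM glutathione reductase; NADPH fluorescence (340/450 nm) was read at 0 and 15 min.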

[4] = target: Phospholipid hydroperoxide glutathione peroxidase GPX4 (Homo sapiens) (UniProt P36969); assay: Primary qHTS Assay for Inhibitors of Recombinant Selenoprotein Glutathione Peroxidase 4 (GPX4) (AID 1845192); note: nearly all actives have a fitted effect of over 65% in size; note: potency is the fitted concentration of half-maximal effect
Summary of the method: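 GR-coupled readout: 100 nM GR, 1 mM GSH, 0.5 mM NADPH; NADPH fluorescence (ex 340/em 450 nm) read at t=0 and after 15 min RT. GPX4 200 nM, preincubated 30 min with compound; substrate 0.5 mM CHP.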

[5] = target: Luciferin 4-monooxygenase (Photinus pyralis) (UniProt P08659); assay: Primary firefly luciferase (FLuc) qHTS assay for identification of artifact compounds. (AID 1845220); note: nearly all actives have a fitted effect of over 60% in size
Summary of the method: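 In this counter-screen for luciferase artifacts, test compounds met substrate (10 uM each luciferin and ATP) before 10 nM enzyme started the reaction. Light output was measured 5 min later.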

[6] = Primary fluorescence-based thiol-reactive (MSTI) qHTS assay for identification of artifact compounds. (AID 1845221); note: nearly all actives have a fitted effect of over 65% in size; note: potency is the fitted concentration of half-maximal effect
Summary of the method: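 MSTI probe at 4 uM final in 2% DMSO/PBS pH 7.4; compounds, 1 h at room temperature in dark. Fluorescence Ex/Em 525/598 nm, normalised to Acetyl-MSTI and MSTI, fitted to 4-parameter Hill.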

[7] = test system: Nanoluciferase (engineered Oplophorus gracilirostris luciferase); assay: Primary Nanoluciferase (NLuc) qHTS assay for identification of artifact compounds. (AID 1845222); note: potency is the fitted concentration of half-maximal effect
Summary of the method: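 Using secreted nanoluciferase in S16 culture medium (0.22 um filtered, 1:55 dilution), compounds were preincubated 15 min at RT. Signal was generated with Nano-Glo reagent (1:100) over 5 min.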

Sequence of Phospholipid hydroperoxide glutathione peroxidase GPX4 (Homo sapiens) (P36969 whole entry, looked up): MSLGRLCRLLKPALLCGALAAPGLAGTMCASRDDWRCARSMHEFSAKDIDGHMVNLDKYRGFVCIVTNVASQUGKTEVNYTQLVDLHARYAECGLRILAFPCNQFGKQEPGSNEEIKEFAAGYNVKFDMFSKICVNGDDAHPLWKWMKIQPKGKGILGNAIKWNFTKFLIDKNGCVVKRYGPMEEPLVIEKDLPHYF
Sequence of Glutathione peroxidase 1 (Homo sapiens) (P07203 whole entry, looked up): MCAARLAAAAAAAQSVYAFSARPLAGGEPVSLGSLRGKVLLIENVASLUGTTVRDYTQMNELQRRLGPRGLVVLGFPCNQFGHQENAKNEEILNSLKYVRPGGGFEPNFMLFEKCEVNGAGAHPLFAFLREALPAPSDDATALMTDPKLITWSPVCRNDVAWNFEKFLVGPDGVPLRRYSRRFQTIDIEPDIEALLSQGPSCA

Structure (SMILES): COc1ccc2c(c1)CC[C@@H](CN(C)CC(=O)O)[C@H]2c1ccccc1
- Potency [1]: inactive
- Potency [2]: inactive
- Potency [3]: inactive
- Potency [4]: inactive
- Potency [5]: inactive
- Potency [6]: inactive
- Potency [7]: inactive

Structure (SMILES): Cc1cn2cc(C(=O)N(C)CCO)cc(N[C@@H]3CCOc4cccc(C)c43)c2n1
- Potency [1]: inactive
- Potency [2]: inactive
- Potency [3]: inactive
- Potency [4]: inactive
- Potency [5]: inactive
- Potency [7]: inactive

Structure (SMILES): N#CCNC(=O)c1ccc(-c2ccnc(Nc3ccc(N4CCOCC4)cc3)n2)cc1
- Potency [1]: 817 nM (active) and 2.63 µM (active)
- Potency [2]: 1.15 µM (active) and 2.95 µM (active)
- Potency [3]: inactive
- Potency [4]: inactive
- Potency [5]: inactive
- Potency [6]: 1.5 µM (active)
- Potency [7]: inactive

Structure (SMILES): CC1COC2(CCN(c3nc(=O)c4cc(C(F)(F)F)cc([N+](=O)[O-])c4s3)CC2)O1 (centres undefined)
- Potency [1]: inactive
- Potency [2]: inactive
- Potency [3]: inactive
- Potency [4]: inactive
- Potency [5]: inactive
- Potency [7]: inactive

Structure (SMILES): CS(=O)(=O)c1ccc(-c2cnc(N)c(C(=O)Nc3ccccc3)n2)cc1
- Potency [1]: 2.63 µM (active)
- Potency [2]: 2.63 µM (active)
- Potency [3]: inactive
- Potency [4]: inactive
- Potency [5]: inactive
- Potency [6]: inactive
- Potency [7]: inactive

Structure (SMILES): COc1cc2c(Oc3ccc(-c4cnc(Nc5ccc(F)cc5)n(C)c4=O)cc3F)ccnc2cc1OCCCN1CCOCC1
- Potency [1]: 4.09 µM (active) and 1.48 µM (active)
- Potency [2]: 4.59 µM (active) and 2.09 µM (active)
- Potency [3]: inactive
- Potency [4]: inactive
- Potency [5]: inactive
- Potency [6]: inactive
- Potency [7]: inactive

Structure (SMILES): Nc1cc(C(F)(F)F)c(-c2cc(N3CCOCC3)nc(N3CCOCC3)n2)cn1
- Potency [1]: 578 nM (active) and 1.18 µM (active)
- Potency [2]: 728 nM (active) and 934 nM (active)
- Potency [3]: inactive
- Potency [4]: inactive
- Potency [5]: inactive
- Potency [6]: inactive
- Potency [7]: inactive

Structure (SMILES): Cc1cnc(-c2cnc(NCCNc3ccc(C#N)cn3)nc2-c2ccc(Cl)cc2Cl)[nH]1
- Potency [1]: 4.59 µM (active) and 3.72 µM (active)
- Potency [2]: 3.25 µM (active) and 3.72 µM (active)
- Potency [3]: inactive
- Potency [4]: inactive
- Potency [5]: inactive
- Potency [6]: inactive
- Potency [7]: 3.38 µM (active)

Structure (SMILES): Cc1nc(N)ncc1-c1nc(N2CCOCC2)c2sc(C(C)(C)O)cc2n1
- Potency [1]: 81.7 nM (active) and 590 nM (active)
- Potency [2]: 115 nM (active) and 468 nM (active)
- Potency [3]: inactive
- Potency [4]: inactive
- Potency [5]: inactive
- Potency [6]: inactive
- Potency [7]: inactive

Structure (SMILES): Cc1ccc(CN2CCNCC2)cc1NC(=O)CNc1ccc(F)c(F)c1
- Potency [1]: inactive
- Potency [2]: inactive
- Potency [3]: inactive
- Potency [4]: inactive
- Potency [5]: inactive
- Potency [7]: inactive

Structure (SMILES): O=C(Nc1cc(C(F)(F)F)cc(C(F)(F)F)c1)c1cc(Cl)ccc1O
- Potency [1]: 3.25 µM (active) and 2.63 µM (active)
- Potency [2]: 2.3 µM (active) and 2.95 µM (active)
- Potency [3]: inactive
- Potency [4]: inactive
- Potency [5]: inactive
- Potency [7]: inactive

Structure (SMILES): O=C(Cc1ccc(-c2ccc(OCCN3CCOCC3)cc2)cn1)NCc1ccccc1
- Potency [1]: 459 nM (active) and 105 nM (active)
- Potency [2]: 258 nM (active) and 105 nM (active)
- Potency [3]: inactive
- Potency [4]: inactive
- Potency [5]: inactive
- Potency [6]: inactive
- Potency [7]: inactive

Structure (SMILES): CCc1c2c(nc3ccc(O)cc13)-c1cc3c(c(=O)n1C2)COC(=O)[C@]3(O)CC
- Potency [1]: 0.0083 µM (active)
- Potency [2]: 0.0047 µM (active)
- Potency [3]: inactive
- Potency [4]: inactive
- Potency [5]: inactive
- Potency [7]: inactive

Structure (SMILES): CN(C)c1nc(Cc2ccc(NC(=O)c3ccc4ccccc4c3)cc2)nc(Cl)c1CC(=O)O
- Potency [1]: inactive
- Potency [2]: inactive
- Potency [3]: inactive
- Potency [4]: inactive
- Potency [6]: inactive
- Potency [7]: inactive

Structure (SMILES): Cn1c(=O)n(-c2ccc(C(C)(C)C#N)cc2)c2c3cc(-c4cnc5ccccc5c4)ccc3ncc21
- Potency [1]: 103 nM (active) and 38.2 nM (active)
- Potency [2]: 91.6 nM (active) and 42.8 nM (active)
- Potency [3]: inactive
- Potency [4]: inactive
- Potency [5]: inactive
- Potency [6]: inactive
- Potency [7]: inactive

Structure (SMILES): CN(C)CC(C)(C)CNc1nn2c(-c3ccccc3)nnc2cc1C1CCC1
- Potency [1]: inactive
- Potency [2]: inactive
- Potency [3]: inactive
- Potency [4]: inactive
- Potency [5]: inactive
- Potency [6]: inactive
- Potency [7]: inactive

Structure (SMILES): Cc1ccc(C(=O)Nc2ccc(CN3CCN(C)CC3)c(C(F)(F)F)c2)cc1C#Cc1cnc2cccnn12
- Potency [1]: 29 nM (active) and 186 nM (active)
- Potency [2]: 91.6 nM (active) and 209 nM (active)
- Potency [3]: inactive
- Potency [4]: inactive
- Potency [6]: inactive
- Potency [7]: inactive

Structure (SMILES): CC1(O)CC(c2nc(-c3ccc4ccc(-c5ccccc5)nc4c3)c3c(N)nccn23)C1 (centres undefined)
- Potency [1]: 12.9 µM (active)
- Potency [2]: 18.3 µM (active)
- Potency [3]: inactive
- Potency [4]: inactive
- Potency [5]: inactive
- Potency [7]: inactive

Structure (SMILES): COc1ccc(-c2cc3c(C)nc(N)nc3n(C3CCC(OCCO)CC3)c2=O)cn1 (centres undefined)
- Potency [1]: 20.5 nM (active) and 41.7 nM (active)
- Potency [2]: 20.5 nM (active) and 41.7 nM (active)
- Potency [3]: 5.78 µM (active) and 16.1 µM (active)
- Potency [5]: inactive
- Potency [6]: inactive
- Potency [7]: inactive

Structure (SMILES): COc1cc(Nc2ncc(F)c(Nc3ccc4c(n3)N(COP(=O)(O)O)C(=O)C(C)(C)O4)n2)cc(OC)c1OC
- Potency [1]: 1.29 µM (active) and 5.17 µM (active) and 1.48 µM (active)
- Potency [2]: 1.15 µM (active) and 5.17 µM (active) and 1.66 µM (active)
- Potency [3]: inactive
- Potency [4]: inactive
- Potency [5]: inactive
- Potency [7]: inactive

Structure (SMILES): CNC(=O)c1nn(C)c2c1C(C)(C)Cc1cnc(Nc3ccc(N4CCN(C)CC4)cc3)nc1-2
- Potency [1]: 515 nM (active) and 662 nM (active)
- Potency [2]: 409 nM (active) and 417 nM (active)
- Potency [3]: inactive
- Potency [4]: inactive
- Potency [5]: inactive
- Potency [7]: inactive

Structure (SMILES): Cc1cc(Nc2cc(CN3CCOCC3)c3nc(C)c(Cc4ccc(Cl)cc4F)n3n2)n[nH]1
- Potency [1]: 3.26 µM (active) and 1.86 µM (active)
- Potency [2]: 2.59 µM (active) and 1.18 µM (active)
- Potency [3]: inactive
- Potency [4]: inactive
- Potency [5]: inactive
- Potency [7]: inactive

Structure (SMILES): CC(C)(C)c1cc(NC(=O)Nc2ccc(-c3cn4c(n3)sc3cc(OCCN5CCOCC5)ccc34)cc2)no1
- Potency [1]: inactive
- Potency [2]: inactive
- Potency [3]: inactive
- Potency [4]: inactive
- Potency [5]: inactive
- Potency [7]: inactive

Structure (SMILES): Cc1ccc(NC(=O)C2(c3ccc4c(c3)OC(F)(F)O4)CC2)nc1-c1cccc(C(=O)O)c1
- Potency [1]: inactive
- Potency [2]: inactive
- Potency [3]: inactive
- Potency [4]: inactive and 14.1 µM (active)
- Potency [5]: inactive
- Potency [6]: inactive
- Potency [7]: inactive

Structure (SMILES): CCOC(=O)C1=C(C)NC2=C(C(=O)CC(C)(C)C2)C1c1ccc(-c2ccccc2)cc1 (centres undefined)
- Potency [3]: inactive
- Potency [4]: inactive
- Potency [5]: inactive
- Potency [6]: inactive

Structure (SMILES): Fc1cc(-c2cccc3ncc(-c4cnn(C5CCNCC5)c4)nc23)cc(F)c1CN1CCOCC1
- Potency [3]: inactive
- Potency [4]: inactive
- Potency [5]: inactive
- Potency [6]: inactive
- Potency [7]: inactive
